# Test results: PubChem BioAssay
# Calls of active or inactive are those of the source. The rule behind the calls is not given here.
# Target: Pantothenate synthetase (Mycobacterium tuberculosis (strain ATCC 25618 / H37Rv)) (UniProt P9WIL5)
# Test: Recombinant Mtb pantothenate synthetase (PanC) inhibitors, coupled enzyme, confirmatory (AID 375);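 note: 0% = full reaction with vehicle and 100% = no enzyme background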
# Settings: coupled enzyme assay; at 10 µM, stronger effect = higher value
# Chain of Pantothenate synthetase (Mycobacterium tuberculosis (strain ATCC 25618 / H37Rv)) (P9WIL5 whole entry, looked up): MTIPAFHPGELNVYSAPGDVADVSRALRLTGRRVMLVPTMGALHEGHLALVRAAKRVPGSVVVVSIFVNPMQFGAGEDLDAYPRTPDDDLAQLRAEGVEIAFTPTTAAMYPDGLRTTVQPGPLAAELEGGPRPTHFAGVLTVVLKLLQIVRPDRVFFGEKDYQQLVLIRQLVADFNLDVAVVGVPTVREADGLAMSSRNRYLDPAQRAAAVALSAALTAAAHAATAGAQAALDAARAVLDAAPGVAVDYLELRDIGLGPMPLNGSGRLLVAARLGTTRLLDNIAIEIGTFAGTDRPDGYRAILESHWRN
row,SMILES,inhibition
1,CCc1nnc(NC(=O)CSc2nnc3ncccn23)s1,11% (inactive)
2,COc1ccccc1CNC(=O)N[C@@H](Cc1ccccc1)C(=O)O,6% (inactive)
3,CC(=O)c1ccc(Oc2cc(C)nc(-n3nc(C)cc3C)n2)cc1,4% (inactive)
4,CCC(C)(C(=O)NC1CCCCC1)N(Cc1ccco1)C(=O)c1ccc2c(c1)OCO2 (configuration not stated),0% (inactive)
5,COC(=O)c1ccc(NC2(C#N)C(=O)Nc3ccccc32)cc1 (configuration not stated),0% (inactive)
6,CCOc1ccc(OCc2cccc(C(=O)O)c2)cc1,6% (inactive)
7,CN(C=O)CP(=O)(O)CCN1CCCC1=O,0% (inactive)
8,CCOC(=O)Nc1ccc(OC)cc1S(=O)(=O)N1CCCCC1,0% (inactive)
9,COc1ccc(-c2nnc(SC(C)C(=O)Nc3nccs3)n2-c2ccccc2)cc1OC (configuration not stated),0% (inactive)
10,CCOC(=O)c1[nH]c(C)c(C(=O)Nc2ccc(C)cc2C)c1C,1% (inactive)
11,O=C(C1CCCO1)N1CCN(Cc2nc3ccccc3c(=O)[nH]2)CC1 (configuration not stated),0% (inactive)
12,CCC(=O)Oc1ccc(/C(CC)=C(\CC)c2ccc(OC(=O)CC)cc2)cc1,0% (inactive)
13,CCOCCCNS(=O)(=O)c1ccc2c(c1)oc(=O)n2CC(=O)OCC,8% (inactive)
14,CCOC(=O)c1ccc(COC(=O)CCc2nc3ccccc3[nH]c2=O)o1,0% (inactive)
15,O=c1[nH]cnc2c1C1(CCCC1)Cc1ccccc1-2,0% (inactive)
16,COc1ccc(-c2c(=O)n(OCc3ccccn3)c3ccccc3[n+]2[O-])cc1OC,3% (inactive)
17,CC(=O)C1=C(O)C(=O)N(c2ccc(C(=O)O)cc2)C1c1ccccc1 (configuration not stated),0% (inactive)
